According to PubChem BioAssay (Tox21):
Results filed as inconclusive are left out. The source made the active and inactive calls. Unless noted, calls come from the whole dose curve; as a rule, active = well fitted curve in the direction sought with a large enough effect in the repeat runs; inconclusive = weak or mixed curves; inactive = no such curve, though single readings can be large; an effect the other way counts as inactive or inconclusive.

Assays:
[1] = qHTS assay to identify aromatase inhibitors - cell viability counter screen (AID 743084);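 note: cells stimulated with testosterone during compound exposure; nearly all actives have a fitted effect of over 55% in size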
[2] = qHTS assay to identify small molecule that activate the aryl hydrocarbon receptor (AhR) signaling pathway - cell viability counter screen (AID 743086);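 note: HepG2 liver cells carrying the AhR DRE luciferase reporter; series mostly up to about 70 µM; nearly all actives have a fitted effect of over 45% in size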
How it was run: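 HepG2-AhR-luc (HG2L7.5c1) cells, 4000/well, treated 24 h at 37 C with compound; viability measured as CellTiter-Fluor fluorescence after 30 min in the same wells as the luciferase read.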

[3] = target: Peroxisome proliferator-activated receptor gamma (Homo sapiens) (UniProt P37231); assay: qHTS assay to identify small molecule antagonists of the peroxisome proliferator-activated receptor gamma (PPARg) signaling pathway (AID 743191; calls by dose curve; note: series mostly up to about 63 µM; nearly all actives have a fitted effect of over 30% in size)
Peroxisome proliferator-activated receptor gamma (Homo sapiens), sequence (P37231 whole entry, looked up): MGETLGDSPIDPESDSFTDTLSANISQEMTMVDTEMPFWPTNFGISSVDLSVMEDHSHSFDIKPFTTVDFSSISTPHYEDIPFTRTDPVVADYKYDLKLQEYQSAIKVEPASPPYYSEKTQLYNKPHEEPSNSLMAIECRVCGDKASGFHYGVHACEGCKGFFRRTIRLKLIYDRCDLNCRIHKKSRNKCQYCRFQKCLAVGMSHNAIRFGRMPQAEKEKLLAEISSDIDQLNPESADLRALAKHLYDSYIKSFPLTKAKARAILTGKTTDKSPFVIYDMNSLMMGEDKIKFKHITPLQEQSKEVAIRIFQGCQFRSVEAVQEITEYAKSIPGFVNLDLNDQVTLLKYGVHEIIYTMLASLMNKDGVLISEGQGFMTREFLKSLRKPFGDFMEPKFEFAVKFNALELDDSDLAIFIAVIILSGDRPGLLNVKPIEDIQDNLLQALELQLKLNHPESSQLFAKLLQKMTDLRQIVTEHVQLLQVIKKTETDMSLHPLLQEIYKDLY
How it was run: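 GeneBLAzer PPARg UAS-bla HEK293H cells, 5 h post-plating, exposed to compounds 17 h at 37C. LiveBLAzer B/G FRET substrate added for 1 h at room temperature; beta-lactamase reporter read by fluorescence intensity.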

[4] = qHTS assay to identify small molecule antagonists of the peroxisome proliferator-activated receptor gamma (PPARg) signaling pathway - cell viability counter screen (AID 743194); conditions: Potency: co-treated with 50 nM rosiglitazone; note: nearly all actives have a fitted effect of over 55% in size
How it was run: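 Cytotoxicity counter screen in PPARg-bla HEK293H cells, same wells as reporter assay. Compounds plus 50 nM rosiglitazone (final) for 17 h at 37 C, then viability read by CellTiter-Glo luminescence.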

[5] = qHTS assay for small molecule agonists of the antioxidant response element (ARE) signaling pathway (AID 743202; active = well fitted activation curve with a large enough effect in the signal ratio in the repeat runs, not every such curve was filed as active; the % refers to the signal ratio)
How it was run: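 Agonist mode reporter screen: HepG2 cells with ARE-controlled beta-lactamase are incubated with test compounds for 16 h at 37 C, and beta-lactamase activity is measured as fluorescence of cleaved B/G FRET substrate.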

[6] = qHTS assay to identify small molecule antagonists of the peroxisome proliferator-activated receptor delta (PPARd) signaling pathway - cell viability counter screen (AID 743213); note: nearly all actives have a fitted effect of over 50% in size
How it was run: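 Luminescence from CellTiter-Glo, added after the bla read and incubated 30 min at room temperature, gives viability of HEK293H PPARd-bla cells exposed to compounds for 17 h at 37 C with 300 nM L165041.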

[7] = qHTS assay to identify small molecule agonists of the farnesoid-X-receptor (FXR) signaling pathway - cell viability counter screen (AID 743218); note: nearly all actives have a fitted effect of over 45% in size
How it was run: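 FXR-UAS-bla HEK 293T cells, plated 5 h at 37 C, were exposed to compounds for 16 h at 37 C. CellTiter-Glo was then added to the same wells as the bla readout; luminescence read after 30 min at room temperature.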

[8] = target: Vitamin D3 receptor (Homo sapiens) (UniProt P11473); assay: qHTS assay to identify small molecule agonists of the vitamin D receptor (VDR) signaling pathway (AID 743222; calls by dose curve)
Vitamin D3 receptor (Homo sapiens), sequence (P11473 whole entry, looked up): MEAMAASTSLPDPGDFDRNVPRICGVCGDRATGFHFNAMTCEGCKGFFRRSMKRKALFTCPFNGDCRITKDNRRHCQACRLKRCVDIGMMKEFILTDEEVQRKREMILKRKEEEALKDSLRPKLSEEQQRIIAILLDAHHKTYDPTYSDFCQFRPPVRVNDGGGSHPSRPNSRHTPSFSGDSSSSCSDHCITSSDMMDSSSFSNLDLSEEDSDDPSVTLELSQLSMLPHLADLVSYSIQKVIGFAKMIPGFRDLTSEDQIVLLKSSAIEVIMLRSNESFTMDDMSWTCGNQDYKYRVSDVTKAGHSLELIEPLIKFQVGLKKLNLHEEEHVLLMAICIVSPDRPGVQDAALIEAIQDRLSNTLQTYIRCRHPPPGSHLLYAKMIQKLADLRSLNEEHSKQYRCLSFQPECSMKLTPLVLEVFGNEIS
How it was run: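 VDR-bla cells were plated 4 h at 37C/5% CO2, then exposed to compounds in DMSO for 16 h. After LiveBLAzer B/G FRET substrate addition and 2 h at room temperature, beta-lactamase reporter fluorescence was read.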

[9] = target: Peroxisome proliferator-activated receptor gamma (Homo sapiens) (UniProt P37231); assay: qHTS assay to identify small molecule agonists of the peroxisome proliferator-activated receptor gamma (PPARg) signaling pathway (AID 743094; active = well fitted activation curve with a large enough effect in the signal ratio in the repeat runs, not every such curve was filed as active; the % refers to the signal ratio)
How it was run: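 GeneBLAzer PPARg UAS-bla HEK293H cells carrying a stably integrated beta-lactamase reporter were pre-incubated 5 h at 37C, then exposed to compounds in DMSO for 17 h at 37C; LiveBLAzer B/G FRET substrate was added for 1 h at room temperature and fluorescence read.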

[10] = qHTS assay for small molecule agonists of the antioxidant response element (ARE) signaling pathway - cell viability counter screen (AID 743203; calls by dose curve; note: nearly all actives have a fitted effect of over 55% in size)
How it was run: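 CellSensor ARE-bla HepG2 cells, 2,000 per well, rested 5 hrs at 37C/5% CO2, then exposed to compound in DMSO for 16 hrs; viability read as CellTiter-Glo luminescence after 30 min at room temperature, in the reporter wells.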

[11] = qHTS assay for small molecule activators of the heat shock response signaling pathway (AID 743210; active = well fitted activation curve with a large enough effect in the signal ratio in the repeat runs, with a control signal flat, not every such curve was filed as active; the % refers to the signal ratio;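 note: HeLa cells with beta-lactamase reporter driven by heat shock elements; series mostly up to about 63 µM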)
How it was run: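 Quantitative high-throughput format using an engineered HeLa line in which heat shock response elements drive beta-lactamase; after 5 h with compound, cells received a B/G FRET substrate and fluorescence was read.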

[12] = target: Peroxisome proliferator-activated receptor delta (Homo sapiens) (UniProt Q03181); assay: qHTS assay to identify small molecule agonists of the peroxisome proliferator-activated receptor delta (PPARd) signaling pathway (AID 743212; calls by dose curve)
Peroxisome proliferator-activated receptor delta (Homo sapiens), sequence (Q03181 whole entry, looked up): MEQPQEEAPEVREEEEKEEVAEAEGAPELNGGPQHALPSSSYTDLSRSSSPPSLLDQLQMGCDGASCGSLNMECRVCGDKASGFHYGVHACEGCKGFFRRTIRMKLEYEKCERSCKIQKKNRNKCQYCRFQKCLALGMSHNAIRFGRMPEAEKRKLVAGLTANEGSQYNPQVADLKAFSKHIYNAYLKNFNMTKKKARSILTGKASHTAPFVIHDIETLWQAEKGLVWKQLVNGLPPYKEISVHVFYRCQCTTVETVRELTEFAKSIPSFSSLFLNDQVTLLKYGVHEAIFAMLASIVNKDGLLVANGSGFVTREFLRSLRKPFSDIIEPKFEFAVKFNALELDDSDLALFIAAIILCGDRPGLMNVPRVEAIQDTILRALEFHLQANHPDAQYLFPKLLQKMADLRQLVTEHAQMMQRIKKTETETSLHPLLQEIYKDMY
How it was run: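 Quantitative high-throughput agonist screen in a HEK293H beta-lactamase reporter line under UAS control. Compounds in DMSO, at 37 C. Fluorescence read after 2 h with FRET substrate at room temperature.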

[13] = target: Peroxisome proliferator-activated receptor delta (Homo sapiens) (UniProt Q03181); assay: qHTS assay to identify small molecule antagonists of the peroxisome proliferator-activated receptor delta (PPARd) signaling pathway (AID 743215; active = well fitted inhibition curve with a large enough effect in the signal ratio in the repeat runs, not every such curve was filed as active; the % refers to the signal ratio;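 note: cells stimulated with agonist L165041 at 300 nM final during compound exposure; series mostly up to about 62 µM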)
How it was run: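 PPARd UAS-bla HEK293H cells were pre-incubated 5 h at 37 C, then given test compounds in DMSO plus agonist L165041 (300 nM final). After 17 h at 37 C, beta-lactamase FRET substrate was added; fluorescence read after 2 h at room temperature.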

[14] = qHTS assay to identify small molecule antagonists of the farnesoid-X-receptor (FXR) signaling pathway - cell viability counter screen (AID 743221; active = well fitted cell-killing curve with a large enough effect in the repeat runs, not every such curve was filed as active; note: nearly all actives have a fitted effect of over 50% in size)
How it was run: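 CellTiter-Glo, 30 min RT, luminescence; same wells as the LiveBLAzer FRET read. Cells: FXR-UAS-bla HEK 293T. Treatment: compound with chenodeoxycholic acid 50 uM final, 16 h at 37 C.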

[15] = qHTS assay to identify small molecule agonists of the peroxisome proliferator-activated receptor delta (PPARd) signaling pathway - cell viability counter screen (AID 743211); note: nearly all actives have a fitted effect of over 55% in size
How it was run: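 Multiplexed format: after the 2 h room-temperature LiveBLAzer B/G FRET step, CellTiter-Glo was added to the same wells. Luminescence after 30 min gave cell viability; compound exposure was 17 h at 37C.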

[16] = target: Vitamin D3 receptor (Homo sapiens) (UniProt P11473); assay: qHTS assay to identify small molecule antagonists of the vitamin D receptor (VDR) signaling pathway (AID 743223; active = well fitted inhibition curve with a large enough effect in the signal ratio in the repeat runs, not every such curve was filed as active; the % refers to the signal ratio)
How it was run: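 After VDR-bla cells are plated and left 4 h at 37C, DMSO-dissolved compounds and 3 nM (final) calcitriol agonist are added. Incubation continues 16 h at 37C; FRET beta-lactamase substrate then develops 2 h at room temperature.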

[17] = qHTS assay for small molecule activators of the heat shock response signaling pathway - cell viability counter screen (AID 743209); note: nearly all actives have a fitted effect of over 50% in size
How it was run: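 CellSensor HSE-bla HeLa cells, plated overnight at 37 C/5% CO2, were exposed to compounds in DMSO for 5 h at 37 C. Viability was then read in the same wells by CellTiter-Glo luminescence after 30 min at room temperature.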

[18] = target: Bile acid receptor (Homo sapiens) (UniProt Q96RI1); assay: qHTS assay to identify small molecule antagonists of the farnesoid-X-receptor (FXR) signaling pathway (AID 743217; active = well fitted inhibition curve with a large enough effect in the signal ratio in the repeat runs, not every such curve was filed as active; the % refers to the signal ratio)
Bile acid receptor (Homo sapiens), sequence (Q96RI1 whole entry, looked up): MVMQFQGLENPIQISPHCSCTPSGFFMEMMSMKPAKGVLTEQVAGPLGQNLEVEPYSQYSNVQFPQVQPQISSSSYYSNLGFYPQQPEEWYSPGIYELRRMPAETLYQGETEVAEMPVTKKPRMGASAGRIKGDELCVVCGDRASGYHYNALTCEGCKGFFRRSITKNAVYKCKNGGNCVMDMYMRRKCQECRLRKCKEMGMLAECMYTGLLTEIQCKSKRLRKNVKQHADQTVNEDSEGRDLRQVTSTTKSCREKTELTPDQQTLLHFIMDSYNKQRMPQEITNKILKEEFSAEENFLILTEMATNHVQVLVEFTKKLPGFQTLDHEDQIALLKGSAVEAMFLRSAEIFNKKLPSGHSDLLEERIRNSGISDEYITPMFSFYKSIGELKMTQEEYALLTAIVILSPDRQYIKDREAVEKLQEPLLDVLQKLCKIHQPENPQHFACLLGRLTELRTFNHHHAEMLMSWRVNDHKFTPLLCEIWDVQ
How it was run: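 FXR-UAS-bla HEK 293T cells pre-incubated 5 h at 37 °C, then exposed to compounds with chenodeoxycholic acid (50 uM final) for 16 h at 37 °C. Beta-lactamase reporter read by LiveBLAzer B/G FRET substrate fluorescence after 2 h at room temperature.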

[19] = target: Bile acid receptor (Homo sapiens) (UniProt Q96RI1); assay: qHTS assay to identify small molecule agonists of the farnesoid-X-receptor (FXR) signaling pathway (AID 743220; active = well fitted activation curve with a large enough effect in the signal ratio in the repeat runs, not every such curve was filed as active; the % refers to the signal ratio)
How it was run: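 Beta-lactamase reporter under UAS control in GeneBLAzer FXR HEK 293T cells (5000/well) measured with LiveBLAzer FRET substrate after 2 h at room temperature. Compound exposure lasted 16 h at 37C.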

Measured: Potency

CCC(C)Cl (stereo not given)
inactive: [1] | [2] | [3] | [4] | [5] | [6] | [7] | [8]

C=C(C)C(=O)OCCCCOC(=O)C(=C)C
not listed: [3] | [5] | [15] | [16] | [17] | [18] | [19]
inactive: all other assays above

O=[N+]([O-])c1cc(Cl)c(Cl)cc1Cl
not listed: [3] | [5] | [6] | [17] | [18] | [19]
inactive: all other assays above

CCCCC(CC)CO[N+](=O)[O-] (stereo not given)
not listed: [5] | [9] | [16] | [18] | [19]
inactive: all other assays above

CCc1cnc(C2=NC(C)(C(C)C)C(=O)N2)c(C(=O)O)c1 (stereo not given)
not listed: [18] | [19]
inactive: all other assays above

Nc1c(Br)cc(Br)c2c1C(=O)c1ccccc1C2=O
not listed: [3] | [5] | [7] | [16] | [18] | [19]
inactive: all other assays above

CC(Cc1ccccc1)NCc1ccccc1Cl (stereo not given)
not listed: [5] | [7] | [11] | [15] | [17] | [18] | [19]
inactive: all other assays above

C[C@H]1O[C@H](OC2[C@@H](O)[C@@H](O)C(O)[C@H](O)[C@H]2O)[C@@H](N)C[C@@H]1N=C(N)C(=O)O (stereo not given in full)
not listed: [8] | [9] | [15] | [16] | [18] | [19]
inactive: all other assays above

O=C([O-])c1ccccn1.O=C([O-])c1ccccn1.O=C([O-])c1ccccn1.[Cr+3]
not listed: [8] | [11] | [12] | [13] | [16] | [18] | [19]
inactive: all other assays above

CCC[N+](CCC)(CCC)CCC
not listed: [8] | [9] | [11] | [16] | [18] | [19]
inactive: all other assays above

CC1(C)CC(=O)CC(C)(C)N1[O]
not listed: [3] | [5] | [11]
inactive: all other assays above

CCCCCBr
not listed: [6] | [11] | [18] | [19]
inactive: all other assays above

Oc1cccc(Cl)c1
not listed: [6] | [11] | [12] | [13] | [15] | [18]
inactive: all other assays above

FC(F)OC(F)(F)C(F)Cl (stereo not given)
not listed: [18] | [19]
inactive: all other assays above

CC[N+]1(CCOC(=O)C(O)(c2ccccc2)c2ccccc2)CCCCC1
not listed: [5] | [17] | [18]
inactive: all other assays above

NP(N)(=O)NC(=O)c1ccc(F)cc1
not listed: [3] | [9] | [16] | [18] | [19]
inactive: all other assays above

COc1ccc(C(=O)c2c(C)n(CCN3CCOCC3)c3ccccc23)cc1
not listed: [3] | [5] | [7] | [8] | [16] | [17] | [18]
inactive: all other assays above
